# Source: ChEMBL document CHEMBL4513148, “CO-ADD screening of Stellenbosch University (South Africa) compounds”
# Results with a measured potency or affinity are listed apart.
# System: Klebsiella pneumoniae
# Conditions: Concentration 32 ug.mL-1; ASSAY_TEST Inhibition of Bacterial Growth; detection method Absorption (OD600); MEDIA CAMHB; plate type 384well; NBS; CORNING #3640; time 18 hr
row,SMILES,Inhibition [%]
1,CC(C)(CO)[C@H](O)C(=O)NCCCc1cn(C[C@H]2O[C@@H](n3ccc(N)nc3=O)[C@H](O)[C@@H]2O)nn1,15.48
2,CC(C)(CO)[C@H](O)C(=O)NCCC(=O)OCc1cn(C[C@H]2O[C@@H](n3ccc(N)nc3=O)[C@H](O)[C@@H]2O)nn1,19.86
3,CCCCCCCNC(=S)CCNC(=O)[C@H](O)C(C)(C)CO,15.93
4,CC(CC(=O)NCCc1ccccc1)NC(=O)[C@H](O)C(C)(C)CO (some centres undefined),21.7
5,CC(C)(CO)C(O)C(=O)NCCCOP(=O)(O)OCC1OC(n2ccc(N)nc2=O)C(O)C1O (centres undefined),14.41
6,CCCCCCNNC(=O)CCNC(=O)[C@H](O)C(C)(C)CO,13.13
7,CC(C)(C)C(O)C(=O)NCCC(=O)NCCc1ccccc1 (centres undefined),24.7
8,CCCCCCCNS(=O)(=O)CCNC(=O)[C@H](O)C(C)(C)CO,15.06
9,CC(C)(CN)C(O)C(=O)NCCC(=O)NCCc1ccccc1 (centres undefined),28.43
10,CC(C)(CO)[C@H](O)C(=O)NCc1cn(C[C@H]2O[C@@H](n3ccc(N)nc3=O)[C@H](O)[C@@H]2O)nn1,7.03
11,CC(C)(CO)[C@@H](O)C(=O)N/C=C/C(=O)NCCc1ccccc1,27.58
12,CCCCCCCNC(=O)CCNC(=O)C(O)C(C)(C)C (centres undefined),17.81
13,CC(C)(CO)[C@@H](O)C(=O)NCCC(=S)NCCc1ccccc1,23.06
14,CC(C)(CO)[C@@H](O)C(=O)NCCC(=O)NNCc1ccccc1,28.52
15,C#CCNC(=O)[C@H](O)C(C)(C)CO,17.37
16,CC(C)(CO)[C@H](O)C(=O)NCCc1cn(C[C@H]2O[C@@H](n3ccc(N)nc3=O)[C@H](O)[C@@H]2O)nn1,11.31
17,CC(C)(CO)[C@H](O)C(=O)NCCC(=O)NCc1cn(C[C@H]2O[C@@H](n3ccc(N)nc3=O)[C@H](O)[C@@H]2O)nn1,19
18,CC(C)(COP(=O)(O)O)[C@@H](O)C(=O)NCCC(=O)NCCc1ccccc1,20.53

# System: Candida albicans
# Conditions: 32 ug/mL
row,SMILES,Inhibition [%]
1,CC(C)(CO)[C@H](O)C(=O)NCCCc1cn(C[C@H]2O[C@@H](n3ccc(N)nc3=O)[C@H](O)[C@@H]2O)nn1,1.6
2,CC(C)(CO)[C@H](O)C(=O)NCCC(=O)OCc1cn(C[C@H]2O[C@@H](n3ccc(N)nc3=O)[C@H](O)[C@@H]2O)nn1,3.13
3,CCCCCCCNC(=S)CCNC(=O)[C@H](O)C(C)(C)CO,2.87
4,CC(CC(=O)NCCc1ccccc1)NC(=O)[C@H](O)C(C)(C)CO (some centres undefined),3.05
5,CC(C)(CO)C(O)C(=O)NCCCOP(=O)(O)OCC1OC(n2ccc(N)nc2=O)C(O)C1O (centres undefined),3.26
6,CCCCCCNNC(=O)CCNC(=O)[C@H](O)C(C)(C)CO,-0.25
7,CC(C)(C)C(O)C(=O)NCCC(=O)NCCc1ccccc1 (centres undefined),0.67
8,CCCCCCCNS(=O)(=O)CCNC(=O)[C@H](O)C(C)(C)CO,-2.91
9,CC(C)(CN)C(O)C(=O)NCCC(=O)NCCc1ccccc1 (centres undefined),3.05
10,CC(C)(CO)[C@H](O)C(=O)NCc1cn(C[C@H]2O[C@@H](n3ccc(N)nc3=O)[C@H](O)[C@@H]2O)nn1,-0.48
11,CC(C)(CO)[C@@H](O)C(=O)N/C=C/C(=O)NCCc1ccccc1,6.96
12,CCCCCCCNC(=O)CCNC(=O)C(O)C(C)(C)C (centres undefined),1
13,CC(C)(CO)[C@@H](O)C(=O)NCCC(=S)NCCc1ccccc1,-0.77
14,CC(C)(CO)[C@@H](O)C(=O)NCCC(=O)NNCc1ccccc1,4.15
15,C#CCNC(=O)[C@H](O)C(C)(C)CO,-0.84
16,CC(C)(CO)[C@H](O)C(=O)NCCc1cn(C[C@H]2O[C@@H](n3ccc(N)nc3=O)[C@H](O)[C@@H]2O)nn1,0.57
17,CC(C)(CO)[C@H](O)C(=O)NCCC(=O)NCc1cn(C[C@H]2O[C@@H](n3ccc(N)nc3=O)[C@H](O)[C@@H]2O)nn1,2.72
18,CC(C)(COP(=O)(O)O)[C@@H](O)C(=O)NCCC(=O)NCCc1ccccc1,1.57

# System: Cryptococcus neoformans
# Conditions: Concentration 32 ug.mL-1; ASSAY_TEST Inhibition of Fungal Growth; detection method Resazurin; Absorption (OD600-OD570); plate type 384well; NBS; CORNING #3640
row,SMILES,Inhibition [%]
1,CC(C)(CO)[C@H](O)C(=O)NCCCc1cn(C[C@H]2O[C@@H](n3ccc(N)nc3=O)[C@H](O)[C@@H]2O)nn1,-4.03
2,CC(C)(CO)[C@H](O)C(=O)NCCC(=O)OCc1cn(C[C@H]2O[C@@H](n3ccc(N)nc3=O)[C@H](O)[C@@H]2O)nn1,-1.73
3,CCCCCCCNC(=S)CCNC(=O)[C@H](O)C(C)(C)CO,-3.35
4,CC(CC(=O)NCCc1ccccc1)NC(=O)[C@H](O)C(C)(C)CO (some centres undefined),2.32
5,CC(C)(CO)C(O)C(=O)NCCCOP(=O)(O)OCC1OC(n2ccc(N)nc2=O)C(O)C1O (centres undefined),-6.1
6,CCCCCCNNC(=O)CCNC(=O)[C@H](O)C(C)(C)CO,3.11
7,CC(C)(C)C(O)C(=O)NCCC(=O)NCCc1ccccc1 (centres undefined),-0.45
8,CCCCCCCNS(=O)(=O)CCNC(=O)[C@H](O)C(C)(C)CO,2.56
9,CC(C)(CN)C(O)C(=O)NCCC(=O)NCCc1ccccc1 (centres undefined),42.65
10,CC(C)(CO)[C@H](O)C(=O)NCc1cn(C[C@H]2O[C@@H](n3ccc(N)nc3=O)[C@H](O)[C@@H]2O)nn1,6.11
11,CC(C)(CO)[C@@H](O)C(=O)N/C=C/C(=O)NCCc1ccccc1,-6.96
12,CCCCCCCNC(=O)CCNC(=O)C(O)C(C)(C)C (centres undefined),0.36
13,CC(C)(CO)[C@@H](O)C(=O)NCCC(=S)NCCc1ccccc1,0.82
14,CC(C)(CO)[C@@H](O)C(=O)NCCC(=O)NNCc1ccccc1,-4.98
15,C#CCNC(=O)[C@H](O)C(C)(C)CO,-0.61
16,CC(C)(CO)[C@H](O)C(=O)NCCc1cn(C[C@H]2O[C@@H](n3ccc(N)nc3=O)[C@H](O)[C@@H]2O)nn1,-3.52
17,CC(C)(CO)[C@H](O)C(=O)NCCC(=O)NCc1cn(C[C@H]2O[C@@H](n3ccc(N)nc3=O)[C@H](O)[C@@H]2O)nn1,-1.6
18,CC(C)(COP(=O)(O)O)[C@@H](O)C(=O)NCCC(=O)NCCc1ccccc1,21.44
